Assay outcomes (PubChem)
Shown is part of a subset that was picked to be rich in hits.
DT40 TDP1 CPT = growth inhibition of DT40 Tdp1-/-;hTDP1 cells with camptothecin (screen for TDP1 inhibitors). chicken DT40 Tdp1-/-;hTDP1 cells + 20 nM CPT, ATP luminescence, 48 h. Potency, µM (doses to about 46.2 µM), inactives show top-dose activity change, negative = growth inhibition, actives largely listed as inhibitors. hit rate 12% among 420,000. AID 686979; further: potency means the concentration at half of the fitted maximal effect; nearly all actives have a fitted effect of over 55% in size
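Chicken DT40 Tdp1-/- cells complemented with human TDP1, 400 cells/well, exposed to compounds plus 20 nM camptothecin for at least 48 h at 37 C; viability read as ATP content by CellTiter-Glo luminescence.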
12-LOX inh = inhibitors of human 12S-lipoxygenase ALOX12 | P18054 | purified 12hLO, xylenol orange hydroperoxide absorbance | Potency, µM (top dose mostly 108 µM), inactives show at the top dose activity change, negative = inhibition, actives largely listed as inhibitors | hit rate 1.1% among 580,000; further: potency means the concentration at half of the fitted maximal effect
Target sequence (P18054 whole entry, looked up): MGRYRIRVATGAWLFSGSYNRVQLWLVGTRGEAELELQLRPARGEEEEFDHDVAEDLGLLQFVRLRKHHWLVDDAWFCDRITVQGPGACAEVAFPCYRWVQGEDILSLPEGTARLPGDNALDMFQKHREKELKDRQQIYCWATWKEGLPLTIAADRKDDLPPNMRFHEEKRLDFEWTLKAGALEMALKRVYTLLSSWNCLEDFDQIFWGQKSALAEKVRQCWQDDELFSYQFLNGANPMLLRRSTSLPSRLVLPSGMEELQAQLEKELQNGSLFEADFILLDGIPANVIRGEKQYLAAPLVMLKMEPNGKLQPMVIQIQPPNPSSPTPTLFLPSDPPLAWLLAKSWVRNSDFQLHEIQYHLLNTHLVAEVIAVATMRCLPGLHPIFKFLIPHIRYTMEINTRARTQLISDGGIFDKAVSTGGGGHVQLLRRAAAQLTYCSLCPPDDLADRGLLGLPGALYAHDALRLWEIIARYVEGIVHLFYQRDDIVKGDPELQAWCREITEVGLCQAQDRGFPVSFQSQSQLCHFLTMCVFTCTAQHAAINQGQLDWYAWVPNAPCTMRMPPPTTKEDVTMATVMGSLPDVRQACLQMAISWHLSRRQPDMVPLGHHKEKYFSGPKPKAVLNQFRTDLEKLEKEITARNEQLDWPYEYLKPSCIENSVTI
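Hydroperoxide product was detected by ferrous iron/xylenol orange as the 573 to 405 nm absorbance ratio. Arachidonic acid at 40 uM (final) was turned over for 30 min at room temperature by 150 nM human 12hLO, pH 7.0 Hepes buffer, after 15 min compound preincubation.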
DT40 TDP1 no CPT = qHTS for Inhibitors of human tyrosyl-DNA phosphodiesterase 1 (TDP1): qHTS in cells in absence of CPT. DT40 Tdp1-/- hTDP1 cells, no CPT, ATP luminescence, 48 h. hit rate 15% among 420,000. Potency, µM (titrated, usually from 46.2 µM), inactives show at the top dose activity change, negative = growth inhibition, usual class: inhibitors. AID 686978, 2013; further: potency means the concentration at half of the fitted maximal effect; nearly all actives have a fitted effect of over 55% in size
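Compound effects on proliferation are scored in DT40 Tdp1-/-;hTDP1 cells in the absence of CPT. ATP levels (CellTiter-Glo luminescence) are recorded after a ≥48 hr, 37 °C incubation.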
HT1080-NT tox = kills 2HG-producing HT-1080-NT fibrosarcoma cells | HT-1080-NT fibrosarcoma viability, CellTiter-Glo ATP luminescence, 48 h | Potency, µM (doses to about 46.1 µM), for inactives: at the top dose activity, negative = less viability, hits mostly cytotoxic | hit rate 1.6% among 360,000;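 further: NT is the 2HG producing partner of a matched IDH1 knockdown line; potency means the concentration at half of the fitted maximal effect; 0% = DMSO-treated cells and -100% = media-only wells without cells; nearly all actives have a fitted effect of over 55% in size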
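HT-1080-NT fibrosarcoma cells (2HG-overproducing), 750 cells/well in RPMI with 5% FBS, dosed after 2 h and incubated 48 h at 37C. CellTiter-Glo luminescence normalized to DMSO and no-cell wells; concentration-response curves fitted and classed.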
HT1080 IDH1KD tx = kills HT-1080 cells with IDH1 knockdown; HT-1080 IDH1 knockdown viability, ATP luminescence, 48 h; Potency, µM (highest dose often 46.1 µM), for the others: top-dose activity, negative = toxicity, usual class: cytotoxic; hit rate 2% among 360,000;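 further: potency means the concentration at half of the fitted maximal effect; 0% = DMSO wells and -100% = cell-free medium wells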
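Luminescent ATP read-out (CellTiter-Glo, 10 min at room temperature) after 48 h compound exposure at 37 °C gave viability of IDH1-knockdown HT-1080 cells. Activity was normalised to DMSO and cell-free wells, then fitted as concentration-response curves.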
IL1B secr inh = inflammasome signaling inhibition, IL-1 beta readout; THP-1 LPS/ATP IL-1B secretion, AlphaLISA, 16 h; active compounds read low; activity change, % at 57.5 µM; hit rate 4.7% among 360,000; in the data active means activity change below about -50%; inconclusive means mostly about -30% to -49%
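Secreted IL-1B measured by AlphaLISA bead assay after 16 h compound exposure of THP-1 cells; compounds (final up to 57.5 uM) added 1 h before LPS (250 ng/mL) and ATP (1.25 mM) stimulation; lower signal means less secretion.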
* hit, by the source's call; [ ] = dose if it differs, or a comment. Unless noted, the call rests on the fitted dose curve; in most records, active means well fitted curve in the direction sought with a large enough effect; inconclusive means small, poorly fitted or top-dose-only effect, or another doubt; inactive means no such curve, though single readings can be large; an effect the other way counts as inactive or inconclusive. Unless noted, on the % scale 0 is the no-effect control and ±100 the full control effect.

For Cn1c(=O)n(C)c2cc(N3CCCCC3)c(NC(=O)c3ccccc3)cc21 the results were DT40 TDP1 CPT 29µM*, 12-LOX inh -9%, DT40 TDP1 no CPT inconclusive, HT1080-NT tox inconclusive, HT1080 IDH1KD tx 23% and IL1B secr inh 32.
Cc1cccc(C)c1NC(=S)N(CCN(C)C)C(C)c1ccccn1 (configuration not stated) was read as DT40 TDP1 CPT 0%, 12-LOX inh 11%, DT40 TDP1 no CPT -17%, HT1080-NT tox 5%, HT1080 IDH1KD tx 0% and IL1B secr inh 0.
For Cc1ccnc(N/C=C(/NC(=O)c2ccccc2)C(=O)N/N=C\c2ccc(Cl)cc2)n1 the results were DT40 TDP1 CPT inconclusive, 12-LOX inh -31%, DT40 TDP1 no CPT inconclusive, HT1080-NT tox 25%, HT1080 IDH1KD tx 12% and IL1B secr inh -9.
COc1ccc(OC)c(-c2cc(C(=O)Nc3c(C)nn(Cc4ccc(Cl)cc4)c3C)no2)c1 was read as DT40 TDP1 CPT inconclusive, 12-LOX inh inconclusive, DT40 TDP1 no CPT 21µM*, HT1080-NT tox -14%, HT1080 IDH1KD tx inconclusive and IL1B secr inh -63*.
Screening C=CCN(CC=C)C(=S)NC(=O)/C=C/c1ccc(OC)cc1 returned DT40 TDP1 CPT -7%, 12-LOX inh -11%, DT40 TDP1 no CPT -28%, HT1080-NT tox 10%, HT1080 IDH1KD tx 12% and IL1B secr inh 16.
For CC(=O)Nc1ccc(S(=O)(=O)N(C)CC(=O)Nc2ccc(-c3ccccc3)cc2)cc1 the results were 12-LOX inh 3%.
Cc1ccc(C(=O)N2CCC3(CC2)N(C)C(=O)CS3(=O)=O)s1 was read as 12-LOX inh 10%.
For CC(C)CC(N)c1csc(Nc2ncccn2)n1 (configuration not stated) the results were DT40 TDP1 CPT 9.2µM*, 12-LOX inh 25%, DT40 TDP1 no CPT 6.5µM*, HT1080-NT tox inconclusive, HT1080 IDH1KD tx inconclusive and IL1B secr inh -15.
For COc1nc2cc(C)c(C)cc2nc1C(=O)Nc1cccc(C)c1C the results were 12-LOX inh -2%.
Screening CCOc1cc(-c2c(C)c(CC)nc(N)c2C#N)ccc1O returned DT40 TDP1 CPT -15%, 12-LOX inh 0%, DT40 TDP1 no CPT inconclusive, HT1080-NT tox -27%, HT1080 IDH1KD tx inconclusive and IL1B secr inh 16.
For C#CCNC(=O)C1CCN(C(=O)C2CN(c3ccc(OC)cc3)C(=O)N2)C1 (configuration not stated) the results were 12-LOX inh 40%.
`CC(=O)c1ccc(SCC(=O)O)c(F)c1` gave 12-LOX inh -12%.
`Cc1cc2ccccn2c1C(=O)c1ccc(-c2ccccc2)cc1` gave 12-LOX inh 0%.
`O=c1c2cn[nH]c2nc(SCc2ccccc2F)n1-c1ccc(Br)cc1` gave DT40 TDP1 CPT inconclusive, 12-LOX inh -9%, DT40 TDP1 no CPT inconclusive, HT1080-NT tox 0%, HT1080 IDH1KD tx 18µM* and IL1B secr inh -149*.
CCCCNc1sc(S(=O)(=O)CCC)nc1S(=O)(=O)c1ccc(C)cc1 was read as DT40 TDP1 CPT inconclusive, 12-LOX inh -24% and DT40 TDP1 no CPT 21µM*.
Cc1cc(C(=O)N2C[C@@H](COCC3CC3)[C@H](c3ccncc3)C2)c(C)o1 was read as 12-LOX inh 25%.
Screening CCc1ccc(-c2cc(C(=O)NN3CCOCC3)c3ccccc3n2)cc1 returned DT40 TDP1 CPT 8.2µM*, 12-LOX inh 12%, DT40 TDP1 no CPT 1.3µM*, HT1080-NT tox -1%, HT1080 IDH1KD tx -2% and IL1B secr inh -19.
COc1ccc(C2SCC(=O)N2c2ccc(Cl)cc2)cc1 (configuration not stated) was read as 12-LOX inh -15%.
`O=C(COC(=O)CC(c1ccccc1)c1ccccc1)NCc1ccc(Cl)cc1` gave DT40 TDP1 CPT -27%, 12-LOX inh -12%, DT40 TDP1 no CPT -8%, HT1080-NT tox -1%, HT1080 IDH1KD tx -2% and IL1B secr inh -71*.
For CN(C)Cc1ccccc1C(O)(c1ccccc1)c1ccccc1 the results were DT40 TDP1 CPT 29µM*, 12-LOX inh -12%, DT40 TDP1 no CPT inconclusive, HT1080-NT tox inconclusive, HT1080 IDH1KD tx -10% and IL1B secr inh -71*.
`COc1ccc(Nc2cc3n(c(=O)n2)CCc2cc(OC)c(OC)cc2-3)c(C)c1` gave DT40 TDP1 CPT inconclusive, 12-LOX inh inconclusive, DT40 TDP1 no CPT 15µM*, HT1080-NT tox -16%, HT1080 IDH1KD tx -3% and IL1B secr inh 0.
`Cc1cc(C)nc(SCCn2c(N(C)Cc3ccccc3)nc3c2c(=O)n(C)c(=O)n3C)n1` gave DT40 TDP1 CPT inconclusive, 12-LOX inh -20%, DT40 TDP1 no CPT inconclusive, HT1080-NT tox 16%, HT1080 IDH1KD tx 3% and IL1B secr inh 20.
For COc1ccccc1CNC(=O)c1ccc(-c2ccccc2)cc1 the results were DT40 TDP1 CPT 12%, 12-LOX inh -23%, DT40 TDP1 no CPT -18%, HT1080-NT tox -14%, HT1080 IDH1KD tx 0% and IL1B secr inh 0.
Screening O=C(Nc1ccc(N2CCOCC2)c(S(=O)(=O)Nc2ccccc2Cl)c1)c1ccc(F)cc1 returned DT40 TDP1 CPT inconclusive, 12-LOX inh inconclusive, DT40 TDP1 no CPT inconclusive, HT1080-NT tox -5%, HT1080 IDH1KD tx -15% and IL1B secr inh -56*.
Cc1cccc(NC(=O)c2cccc([N+](=O)[O-])c2O)c1C was read as DT40 TDP1 CPT 16µM*, 12-LOX inh inconclusive, DT40 TDP1 no CPT 13µM*, HT1080-NT tox inconclusive, HT1080 IDH1KD tx inconclusive and IL1B secr inh 5.
For Cc1ccc(C)c(N=Nc2ccc(O)c3ncccc23)c1 the results were DT40 TDP1 CPT 2.1µM*, 12-LOX inh inconclusive, DT40 TDP1 no CPT 2.1µM*, HT1080-NT tox inconclusive, HT1080 IDH1KD tx inconclusive and IL1B secr inh 154.
COc1ccc(NC(=O)c2cc3cccc(OC)c3oc2=Nc2ccc(C(=O)O)cc2)cc1OC was read as DT40 TDP1 CPT 9.2µM*, 12-LOX inh -3%, DT40 TDP1 no CPT 13µM*, HT1080-NT tox 0%, HT1080 IDH1KD tx -9% and IL1B secr inh -1.
COc1cc(/C=N\Nc2nncn2N)ccc1OC(C)=O was read as DT40 TDP1 CPT -7%, 12-LOX inh -8%, DT40 TDP1 no CPT inconclusive, HT1080-NT tox inconclusive, HT1080 IDH1KD tx inconclusive and IL1B secr inh 3.
